Experiment [1] is described as follows: polyglutamine-triggered caspase-3 activation inhibitors, cell-based (AID 1583). As to conditions: polyglutamine-induced caspase-3 activation, cell assay; stronger effect = higher value;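 tested at 10 µM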.
Experiment [2] is described as follows: suppressors of polyQ aggregation in yeast, 75Q-TubU reporter (AID 1593). The conditions noted are these: Yeast 75Q polyglutamine aggregation reporter.
Experiment [3] can be described thus: rescue of polyQ-huntingtin neuronal dysfunction in worms, whole organism, C. elegans mechanosensory neurons, N-terminal huntingtin (AID 1599). As to conditions: touch response, stronger effect = higher value.
Experiment [4] can be described thus: inhibitors of mitochondrial cytochrome c release, biochemical, purified mitochondria (AID 1603).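 Also: mouse liver mitochondria challenged with calcium chloride; signal normalized to the plate average as 100%.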 The conditions noted are these: stronger effect = lower value.
Experiment [5] can be described thus: inhibitors of polyQ protein aggregation (AID 1604). The conditions noted are these: polyglutamine-induced protein aggregation inhibition assay; stronger effect = higher value; tested at 2.5 µM.
A short description of experiment [6]: enhancers of glutamate uptake in motor neurons, MN-1 cell line (AID 1612).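 Also: tested at 1 µM final; 0% = mean of DMSO vehicle wells on each plate; positive means more glutamate uptake than control and negative means less.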 As to conditions: MN-1 motor neuron cells, stronger effect = higher value.
The nature of experiment [7]: suppressors of polyglutamine aggregation in yeast, 75Q-TubH (AID 1616). As to conditions: S. cerevisiae 75Q-TubH polyglutamine aggregation suppression; stronger effect = higher value.
Experiment [8] can be described thus: hESC survival regulators, cell-based (AID 493140; call rule not given here;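 also: cells exposed to compounds for four days before counting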). The conditions noted are these: human embryonic stem cell survival screen; stronger effect = higher value.
Experiment [9] can be described thus: liver-stage malaria parasite growth inhibition, primary screen, cell-based, HepG2, luciferase luminescence, HepG2 viability (AID 624349).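 Also: 100% = mean of DMSO negative control wells on the same plate.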 The conditions noted are these: P. berghei liver stage in HepG2, luciferase luminescence, concentration not given here; parasite load remaining: stronger effect = lower value; viability: measured here: HepG2 viability without parasites.

The target in experiment [10] is 6-phosphogluconate dehydrogenase, decarboxylating (Homo sapiens) (UniProt P52209). Kind of experiment: 6PGD enzyme inhibitors, primary screen, biochemical, human, recombinant enzyme, NADPH absorbance (AID 1159550;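 active = at least 20% inhibition of 6-phosphogluconate dehydrogenase activity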). As to conditions: recombinant 6PGD, NADPH absorbance 341 nm; at 10 µM; stronger effect = higher value.
Sequence of 6-phosphogluconate dehydrogenase, decarboxylating (Homo sapiens) (P52209 whole entry, looked up): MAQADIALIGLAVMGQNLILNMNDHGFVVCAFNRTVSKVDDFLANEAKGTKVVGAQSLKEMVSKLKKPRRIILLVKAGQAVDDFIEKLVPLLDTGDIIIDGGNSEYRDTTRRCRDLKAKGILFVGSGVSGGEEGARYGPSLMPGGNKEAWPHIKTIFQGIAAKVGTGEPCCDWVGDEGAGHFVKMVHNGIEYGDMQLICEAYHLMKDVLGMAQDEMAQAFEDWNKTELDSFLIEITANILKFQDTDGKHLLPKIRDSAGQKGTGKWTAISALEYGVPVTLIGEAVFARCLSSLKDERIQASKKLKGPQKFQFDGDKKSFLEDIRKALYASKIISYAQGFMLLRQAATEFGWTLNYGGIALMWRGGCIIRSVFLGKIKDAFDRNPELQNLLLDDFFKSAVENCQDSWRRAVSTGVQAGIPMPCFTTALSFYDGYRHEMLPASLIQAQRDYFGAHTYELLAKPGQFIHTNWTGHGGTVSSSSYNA
A short description of experiment [11]: differential killing of epithelial or mesenchymal cells, primary screen, imaging, PC-3E GFP, TEM4-18 mCherry, co-culture (AID 1345086;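 active = compounds killing one labelled cell type while sparing the other, by normalised counts and ratio limits, not self-fluorescent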;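 as to all read-outs here: cells exposed to compound for 72 h before imaging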;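 as to red/green cell ratio (normalised): normalised mesenchymal count divided by normalised epithelial count so high means epithelial killing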). The conditions noted are these: imaging cell counts, at 1 µM; for red/green cell ratio (normalised): actives lie on both sides, counts scaled to control wells, 1 = unselective.
A short description of experiment [12]: sensitizers of A549 cells to miR-34 induction, primary screen, imaging, A549 dox-inducible miR-34, nuclei and caspase counts (AID 1347080;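 active = compounds whose cell count with miR-34 switched on is under 0.7 times the count with it off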). The conditions noted are these: A549 miR-34 inducible, Hoechst nuclei count, 48 h.
Experiment [13] can be described thus: survival rescue of mitochondrial mutant cells in low glucose, primary screen, MELAS cybrids, Rieske KO mouse fibroblasts, CellTiter-Glo (AID 1508586;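 active = mean z-score across replicates of 1.96 or higher in either the MELAS or the Rieske mutant cell line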;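 also: z relative to plate mean and SD of compound and empty wells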). For orientation: Cellular ATP, detected with luciferase, serves as a proxy for viable cell number.
Experiment [14] concerns the target NAD(+) hydrolase SARM1 (Homo sapiens) (UniProt Q6SZW1). The experiment in a line: SARM1 TIR NADase inhibitors, cell lysate, NAD-Glo luminescence (AID 1508614;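 active = compound whose remaining NAD level is above about 45 nM, limit read from the data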;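 also: higher remaining NAD means stronger inhibition of SARM1 NADase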). As to conditions: SAM-TIR HEK293T lysate NADase, at 1 µM, stronger effect = higher value.
Experiment [15] addresses Mitogen-activated protein kinase 7 (Homo sapiens) (UniProt Q13164). The experiment in a line: ERK5 transactivation activators in reporter cells, primary screen, cell-based, HTS (AID 1508626;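 active = luciferase signal above three times the same-plate solvent-only control wells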;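 also: luciferase driven by Gal4-ERK5 fusion binding five Gal4 sites before minimal TATA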). The conditions noted are these: HeLa Gal4-ERK5 transactivation, 18 h, at 5 µM, stronger effect = higher value.
The nature of experiment [16]: reducers of polyQ inclusions in PC12 cells, cell-based, NGF-treated PC12, GFPQ80 (AID 1614).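 Also: lower means fewer inclusions and 0 means no inclusions at all.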 As to conditions: PC12 NGF-treated GFP-polyQ80 inclusion reduction.
Setting [17] is: measured here: epithelial PC-3E GFP cell survival.
[18] abbreviates: measured here: mesenchymal TEM4-18 mCherry cell survival.
Setting [19] is: stronger effect = lower value, cell number ratio, induced over uninduced.
The mark [20] stands for this setting: measured here: relative caspase fold change +Dox/-Dox.
[21] abbreviates: measured here: total cells with miR-34 induction, stronger effect = lower value.
Where [22] appears, read: measured here: total cells without miR-34 induction.
Setting [23] is: MELAS cybrid survival, CellTiter-Glo 48 h, stronger effect = higher value.
[24] abbreviates: Rieske KO mouse fibroblast survival, CellTiter-Glo 72 h.

Molecules are shown by their SMILES. Where “and” joins values, the source holds several entries; their conditions need not be identical. Equal entries are not always repeated. For part of these data: Potency and affinity values are given separately. Calls of active or inactive are those of the source. Rule as the data show it, unless noted: active = parasite load remaining mostly below about 12% (no sharp cut-off); inactive = mostly above about 10%.

Sequence of Mitogen-activated protein kinase 7 (Homo sapiens) (Q13164 whole entry, looked up, the tested form may be a part): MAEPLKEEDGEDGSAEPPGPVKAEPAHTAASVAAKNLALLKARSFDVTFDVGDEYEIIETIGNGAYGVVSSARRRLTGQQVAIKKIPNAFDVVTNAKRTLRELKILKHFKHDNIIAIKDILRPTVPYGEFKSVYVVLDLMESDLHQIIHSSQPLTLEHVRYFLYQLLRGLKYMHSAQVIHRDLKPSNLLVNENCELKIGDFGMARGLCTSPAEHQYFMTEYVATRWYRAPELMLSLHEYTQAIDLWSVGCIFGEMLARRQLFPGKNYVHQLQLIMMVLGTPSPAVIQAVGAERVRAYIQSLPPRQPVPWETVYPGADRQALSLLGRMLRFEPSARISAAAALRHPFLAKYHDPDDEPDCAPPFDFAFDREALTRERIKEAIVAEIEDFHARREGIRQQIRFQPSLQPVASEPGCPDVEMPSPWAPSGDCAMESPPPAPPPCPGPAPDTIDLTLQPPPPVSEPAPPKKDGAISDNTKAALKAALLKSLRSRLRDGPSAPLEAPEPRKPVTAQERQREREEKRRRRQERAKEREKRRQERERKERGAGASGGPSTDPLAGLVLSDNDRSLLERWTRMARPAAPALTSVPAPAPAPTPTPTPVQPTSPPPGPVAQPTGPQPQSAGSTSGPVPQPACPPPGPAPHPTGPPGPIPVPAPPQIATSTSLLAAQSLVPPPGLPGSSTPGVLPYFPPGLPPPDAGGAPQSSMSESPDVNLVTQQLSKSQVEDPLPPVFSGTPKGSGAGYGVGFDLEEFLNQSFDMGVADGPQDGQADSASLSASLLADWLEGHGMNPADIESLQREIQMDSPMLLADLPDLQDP
Sequence of NAD(+) hydrolase SARM1 (Homo sapiens) (Q6SZW1 whole entry, looked up, the tested form may be a part): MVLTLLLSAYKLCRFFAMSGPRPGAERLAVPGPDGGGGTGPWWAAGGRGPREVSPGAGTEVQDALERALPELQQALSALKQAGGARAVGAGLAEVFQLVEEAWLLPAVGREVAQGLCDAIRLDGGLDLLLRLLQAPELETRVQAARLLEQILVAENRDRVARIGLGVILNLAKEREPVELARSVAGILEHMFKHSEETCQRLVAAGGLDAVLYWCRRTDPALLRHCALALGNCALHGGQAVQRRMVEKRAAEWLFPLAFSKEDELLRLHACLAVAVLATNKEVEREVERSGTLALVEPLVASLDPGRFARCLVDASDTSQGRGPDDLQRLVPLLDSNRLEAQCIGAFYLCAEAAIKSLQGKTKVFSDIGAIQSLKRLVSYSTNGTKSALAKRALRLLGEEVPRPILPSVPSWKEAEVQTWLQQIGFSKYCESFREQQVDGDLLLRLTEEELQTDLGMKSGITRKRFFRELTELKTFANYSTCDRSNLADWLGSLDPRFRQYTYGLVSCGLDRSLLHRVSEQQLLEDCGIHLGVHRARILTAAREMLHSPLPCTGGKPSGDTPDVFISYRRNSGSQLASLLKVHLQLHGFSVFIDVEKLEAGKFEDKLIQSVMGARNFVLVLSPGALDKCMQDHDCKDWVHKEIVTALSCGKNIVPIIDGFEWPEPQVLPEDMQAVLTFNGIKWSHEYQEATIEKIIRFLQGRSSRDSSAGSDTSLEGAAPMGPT

In the case of `CC(CN(C)C)CN1c2ccccc2Sc2ccccc21` (stereo not given), the results for the inhibition in experiment [1] and in [10] were -4.15% and 3.47% (inactive), respectively. Besides, the score in [2] amounted to 1.25. This compound gave a rescue above control in experiment [3] of 0. In addition, the cytochrome c release ratio in experiment [4] was found to be 1.2. Also, in [5], the inhibition of aggregation was 52.6%. Moreover, in experiment [6], the glutamate uptake change is -15.4%. In addition, in experiment [7], the aggregation suppression score is 1.08. Also, the survival in [8] was 1.08 (inactive). Besides, the parasite load remaining in experiment [9] is 56% (inactive) and 101% (inactive) and 20% (inactive). The viability – broadly, a per cent measure of how many cells are alive, often set against a control – in experiment [9] is 86.7% and 71.6% and 86.5%. In addition, the red/green cell ratio (normalised) in experiment [11] is 0.95 (inactive). The results for the normalised cell number in experiment [11] (setting [17]) and in [11] (setting [18]) were 1.1 and 1.05, respectively. Moreover, the fold change in experiment [12] (setting [19]) was 0.881 (inactive) and 0.895 (inactive); in experiment [12] (setting [20]), 1.1 and 2.21. Also, the cell count is 7480 and 9410 in experiment [12] (setting [21]); 8490 and 10500 in [12] (setting [22]). The z-score in experiment [13] (setting [23]) was 0.461 (inactive); in experiment [13] (setting [24]), -0.196. For the same compound, the remaining NAD in [14] was 10 nM (inactive). For the same compound, in experiment [15], the luciferase signal was 76 AU (inactive).
For `COc1c2ccoc2cc2oc(=O)ccc12`, the inhibition – broadly, the relative decrease from the control value, in per cent – in experiment [1] is -19.8%; in experiment [10], -3.29% (inactive). In experiment [2], this compound gave a score of 1.02. In experiment [3], this compound displayed a rescue above control of 6.75. Moreover, in experiment [4], the cytochrome c release ratio was found to be 1.07. Also, the inhibition of aggregation in [5] was found to be 80.3%. In addition, the glutamate uptake change in experiment [6] is -26.6%. The same compound came in with an inclusion score in experiment [16] of 2. In addition, in experiment [7], the aggregation suppression score came to 0.569. Further, the red/green cell ratio (normalised) in [11] is 0.94 (inactive). Besides, the normalised cell number was 1.1 in experiment [11] (setting [17]) and 1.03 in experiment [11] (setting [18]). Further, the fold change in [12] (setting [19]) is 0.859 (inactive); in [12] (setting [20]), 0.824. Further, the cell count in experiment [12] (setting [21]) came out at 8190; in experiment [12] (setting [22]), 9530. In addition, the results for the z-score in experiment [13] (setting [23]) and in experiment [13] (setting [24]) were -0.332 (inactive) and -0.177, respectively. Further, in experiment [14], the remaining NAD was 10 nM (inactive). In addition, the luciferase signal in [15] was 28 AU (inactive).
With `Cc1cc(/C=C/c2ccc3cc(N(C)C)ccc3[n+]2C)c(C)n1-c1ccccc1`, the inhibition in [1] was 21.2%; in experiment [10], 5.46% (inactive). Besides, the score in experiment [2] is -2.18. In [3], this compound registered a rescue above control of 0. Further, the cytochrome c release ratio in experiment [4] was determined as 0.75. Moreover, the inhibition of aggregation in [5] is -12.8%. In addition, the glutamate uptake change in experiment [6] was -15.7%. Besides, the aggregation suppression score in experiment [7] was -0.227. The parasite load remaining in experiment [9] is 0.35% (inactive) and 0.64% (inactive). Further, in experiment [9], the viability is 46.6% and 62.4%. Besides, in experiment [11], the red/green cell ratio (normalised) is 2.7 (active). The results for the normalised cell number in experiment [11] (setting [17]) and in experiment [11] (setting [18]) were 0.4 and 1.08, respectively. For the same compound, the results for the fold change in experiment [12] (setting [19]) and in [12] (setting [20]) were 1.07 (inactive) and 0.697, respectively. Further, the cell count in experiment [12] (setting [21]) came out at 1790; in experiment [12] (setting [22]), 1670. Besides, the remaining NAD in [14] is 10 nM (inactive). Also, in [15], the luciferase signal was 28 AU (inactive).
For `C=C1c2c(Cl)ccc(O)c2C(O)=C2C(=O)[C@]3(O)C(O)=C(C(N)=O)C(=O)[C@@H](N(C)C)[C@@H]3[C@@H](O)[C@H]12`, the inhibition is -20.8% in experiment [1] and 10.5% (inactive) in [10]. For the same compound, the score in experiment [2] is 0.46. The compound also yielded a rescue above control in [3] of 1.02. Also, the cytochrome c release ratio in [4] was 0.58. Also, in [5], the inhibition of aggregation is 84.6%. The glutamate uptake change in experiment [6] was 0.44%. In experiment [16], this compound yielded an inclusion score of 1. Moreover, in [7], the aggregation suppression score was 0.198. Besides, in experiment [8], the survival is 6.83 (inactive). In experiment [9], the parasite load remaining was 145% (inactive) and 78.4% (inactive) and 31.4% (inactive). In addition, the viability in [9] was 71.2% and 75.1% and 92.1%. For the same compound, the red/green cell ratio (normalised) in [11] was 0.85 (inactive). Moreover, the normalised cell number was found to be 0.99 in [11] (setting [17]) and 0.84 in [11] (setting [18]). For the same compound, the fold change in [12] (setting [19]) is 0.864 (inactive); in [12] (setting [20]), 1.07. Also, the figures for the cell count in experiment [12] (setting [21]) and in experiment [12] (setting [22]) were 8250 and 9550, respectively. Also, the remaining NAD in experiment [14] was 10 nM (inactive). Besides, in experiment [15], the luciferase signal is 40 AU (inactive).
As for `CC1(C)S[C@@H]2[C@H](NC(=O)Cc3ccccc3)C(=O)N2[C@H]1C(=O)O`, the inhibition in experiment [1] is 18.9%; in experiment [10], 1.35% (inactive). Further, in experiment [2], the score is 1.32. For the same compound, in experiment [3], the rescue above control was -0.92. In addition, in [4], the cytochrome c release ratio amounted to 0.98. Moreover, the inhibition of aggregation in [5] was 16.8%. Also, the glutamate uptake change in [6] came to 6.9%. This compound returned an inclusion score in experiment [16] of 2. The compound also came in with an aggregation suppression score in [7] of 1.3. In experiment [8], the survival was 5.08 (inactive). In experiment [9], the parasite load remaining was 73.8% (inactive) and 85.4% (inactive) and 69.6% (inactive). The viability in [9] was 70.9% and 69.6% and 97.7%. Moreover, the red/green cell ratio (normalised) in experiment [11] was 1.11 (inactive). Further, the figures for the normalised cell number in experiment [11] (setting [17]) and in experiment [11] (setting [18]) were 0.85 and 0.94, respectively. In addition, the fold change is 0.959 (inactive) and 0.873 (inactive) in [12] (setting [19]); 0.53 and 0.733 in experiment [12] (setting [20]). In addition, the cell count in experiment [12] (setting [21]) is 9610 and 11500; in experiment [12] (setting [22]), 10000 and 13200. Further, the z-score in experiment [13] (setting [23]) is -1.02 (inactive); in [13] (setting [24]), -0.0384. The remaining NAD in experiment [14] was 10 nM (inactive). The luciferase signal in [15] is 108 AU (inactive).

Values taken from PubChem BioAssay.
